The target in assay [1] is human Protein Tyrosine Phosphatase Non-receptor Type 9 (PTPN9), PTPN9 (gene 5780) (UniProt P43378). As to the kind of experiment: NVS_ENZ_hPTPN9: NovaScreen (NVS) Enzymatic Assay for human Protein Tyrosine Phosphatase Non-receptor Type 9 (PTPN9) (AID 2283209). The method, boiled down: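 Sf9-expressed enzyme in a cell-free assay, fluorescence read 1.33 h after dosing with mobility-shift separation of substrate and product. Tested at 25 uM in duplicate, then up to 50 uM; signal loss versus DMSO.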

Assay [2] concerns the target human Protein Tyrosine Phosphatase Non-receptor Type 6 (PTPN6), PTPN6 (gene 5777) (UniProt P29350). In words: NVS_ENZ_hPTPN6: NovaScreen (NVS) Enzymatic Assay for human Protein Tyrosine Phosphatase Non-receptor Type 6 (PTPN6) (AID 2283210). The method, boiled down: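 Cell-free assay with recombinant PTPN6 expressed in SF9 cells, fluorescent substrate, product separated from substrate by electrophoretic mobility shift; read 1.33 hours after dosing. Primary screen in duplicate at 25 uM, actives retested in concentration series; DMSO baseline.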

Assay [3] has as its target human Tyrosine Protein Kinase Receptor Tie-2 (Tie2), TEK (gene 7010) (UniProt Q02763). As to the kind of experiment: NVS_ENZ_hTie2: NovaScreen (NVS) Enzymatic Assay for human Tyrosine Protein Kinase Receptor Tie-2 (Tie2) (AID 2283225). The method, boiled down:
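Recombinant human Tie2 kinase activity was read cell-free by fluorescence with electrophoretic mobility shift, 1 hour after dosing. The screen used 25 uM in duplicate, then concentration-response up to 50 uM. Signal loss was scored against DMSO.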

Assay [4] has as its target human Vascular Endothelial Growth Factor Receptor 3 (VEGFR3), FLT4 (gene 2324) (UniProt P35916). As to the kind of experiment: NVS_ENZ_hVEGFR3: NovaScreen (NVS) Enzymatic Assay for human Vascular Endothelial Growth Factor Receptor 3 (VEGFR3) (AID 2283229). The method, boiled down: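 Cell-free recombinant VEGFR3 kinase reaction with fluorescent substrate, read 1 h after dosing by electrophoretic mobility shift separation of substrate and product. Single-concentration duplicate screen at 25 uM, then concentration-response up to 50 uM; loss of activity versus DMSO.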

The target of assay [5] is human Vascular Endothelial Growth Factor Receptor 2 (VEGFR2), KDR (gene 3791) (UniProt P35968). As to the kind of experiment: NVS_ENZ_hVEGFR2: NovaScreen (NVS) Enzymatic Assay for human Vascular Endothelial Growth Factor Receptor 2 (VEGFR2) (AID 2283230). The method, boiled down: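 Cell-free recombinant VEGFR2 kinase, fluorescent substrate with electrophoretic mobility-shift separation; read 1 h after dosing. Screened at 25 uM in duplicate, hits to concentration-response up to 50 uM; loss-of-signal versus DMSO.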

Assay [6] deals with human Protein Tyrosine Phosphatase Receptor Type M (PTPRM), PTPRM (gene 5797) (UniProt P28827). In words: NVS_ENZ_hPTPRM: NovaScreen (NVS) Enzymatic Assay for human Protein Tyrosine Phosphatase Receptor Type M (PTPRM) (AID 2283215). The method, boiled down:
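Cell-free recombinant PTPRM with fluorogenic substrate; product separated from substrate by electrophoretic mobility shift and read by fluorescence, 1.33 h after dosing. Primary screen single concentration (25 uM) in duplicate; actives retested in concentration series; loss of signal versus DMSO.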

For assay [7], the target named is human Sirtuin 1 (SIRT1), SIRT1 (gene 23411) (UniProt Q96EB6). In words: NVS_ENZ_hSIRT1: NovaScreen (NVS) Enzymatic Assay for human Sirtuin 1 (SIRT1) (AID 2283219). The method, boiled down: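 Cell-free recombinant SIRT1 with a fluorescent substrate; substrate and product separated by electrophoretic mobility shift and read by fluorescence intensity, 1 h after dosing. Primary screen at 25 uM in duplicate; hits re-run in concentration-response up to 50 uM, relative to DMSO.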

Assay [8] addresses human Sirtuin 2 (SIRT2), SIRT2 (gene 22933) (UniProt Q8IXJ6). In words: NVS_ENZ_hSIRT2: NovaScreen (NVS) Enzymatic Assay for human Sirtuin 2 (SIRT2) (AID 2283217). The method, boiled down: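 Cell-free recombinant human SIRT2, fluorescent substrate with product separated by electrophoretic mobility shift, 1 hr. Screened in duplicate at 25 uM; hits rerun singly in concentration-response up to 50 uM, relative to DMSO.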

The target of assay [9] is human Sirtuin 3 (SIRT3), SIRT3 (gene 23410) (UniProt Q9NTG7). In words: NVS_ENZ_hSIRT3: NovaScreen (NVS) Enzymatic Assay for human Sirtuin 3 (SIRT3) (AID 2283222). The method, boiled down:
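Cell-free enzyme assay with recombinant protein and fluorescent substrate, product separated by electrophoretic mobility shift; read 1 hour after dosing. Screened in duplicate at 25 uM, then singleton concentration-response up to 50 uM; loss of signal versus DMSO.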

Assay [10] concerns the target human Protein Tyrosine Phosphatase Receptor Type B (PTPRB), PTPRB (gene 5787) (UniProt P23467). As to the kind of experiment: NVS_ENZ_hPTPRB: NovaScreen (NVS) Enzymatic Assay for human Protein Tyrosine Phosphatase Receptor Type B (PTPRB) (AID 2283211). The method, boiled down: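 Recombinant human PTPRB with a fluorescent substrate, product separated by electrophoretic mobility shift; read 1 h after dosing. Primary screen in duplicate at 25 uM; actives then retested in concentration series; loss of signal versus DMSO.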

Assay [11] addresses human Protein Tyrosine Phosphatase Non-receptor Type 4 (PTPN4), PTPN4 (gene 5775) (UniProt P29074). As to the kind of experiment: NVS_ENZ_hPTPN4: NovaScreen (NVS) Enzymatic Assay for human Protein Tyrosine Phosphatase Non-receptor Type 4 (PTPN4) (AID 2283208). The method, boiled down: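 Cell-free assay of PTPN4 expressed in Sf9 cells, using a fluorescent substrate with product separated by mobility shift; read 1.33 h after dosing. Single-point screen at 25 uM, then concentration-response up to 50 uM. Loss of signal relative to DMSO.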

Assay [12] addresses human Protein Tyrosine Phosphatase Receptor Type F (PTPRF), PTPRF (gene 5792) (UniProt P10586). In words: NVS_ENZ_hPTPRF: NovaScreen (NVS) Enzymatic Assay for human Protein Tyrosine Phosphatase Receptor Type F (PTPRF) (AID 2283213). The method, boiled down: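 Cell-free fluorescence enzyme assay with recombinant protein and substrate; product separated by electrophoretic mobility shift. Read 1 h after dosing, single 25 uM duplicate screen, then concentration-response up to 50 uM; loss of signal vs DMSO.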

Assay [13] concerns the target human Raf-1 Proto-Oncogene, serine/threonine Kinase (RAF1), RAF1 (gene 5894) (UniProt P04049). As to the kind of experiment: NVS_ENZ_hRAF1: NovaScreen (NVS) Enzymatic Assay for human Raf-1 Proto-Oncogene, serine/threonine Kinase (RAF1) (AID 2283216). The method, boiled down: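 Cell-free recombinant kinase with specific fluorescent substrate, product separated by electrophoretic mobility shift; read 1 h after dosing. Primary screen at 25 uM in duplicate; hits then run in concentration-response up to 50 uM, fitted as loss of signal versus DMSO.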

For assay [14], the target named is sheep Cyclooxygenase-2 (Cox2), PTGS2 (gene 443460) (UniProt P79208). In words: NVS_ENZ_oCOX2: NovaScreen (NVS) Enzymatic Assay for sheep Cyclooxygenase-2 (Cox2) (AID 2283231). The method, boiled down:
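Compounds were first run at 25 uM in duplicate against tissue-extracted ovine COX-2; those passing a preset inhibition threshold went to singleton concentration-response testing with a 50 uM maximum. Read-out: absorbance at 0.66 hour.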

Assay [15] addresses rabbit Imidazoline 2 Central (I2C), CKB (gene 100009085) (UniProt P00567). As to the kind of experiment: NVS_ENZ_rabI2C: NovaScreen (NVS) Enzymatic Assay for rabbit Imidazoline 2 Central (I2C) (AID 2283228). The method, boiled down: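 Rabbit brain membranes, cell-free; readout by filter-based scintillation counting 1.5 hours after dosing, loss of signal vs DMSO. Initial duplicate test at 25 uM, then concentration-response with 50 uM top concentration.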

Assay [16] deals with human Tropomyosin Receptor Kinase A (TRKA), NTRK1 (gene 4914) (UniProt P04629). In words: NVS_ENZ_hTrkA: NovaScreen (NVS) Enzymatic Assay for human Tropomyosin Receptor Kinase A (TRKA) (AID 2283224). The method, boiled down:
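Recombinant human TrkA activity read after 1 h by fluorescence with electrophoretic mobility shift separating substrate and product. Primary screen in duplicate at 25 uM; actives were rerun in concentration-response up to 50 uM. Loss of signal versus DMSO.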

Assay [17] has as its target human SRC Proto-Oncogene, Non-receptor Tyrosine Kinase (SRC), SRC (gene 6714) (UniProt P12931). In words: NVS_ENZ_hSRC: NovaScreen (NVS) Enzymatic Assay for human SRC Proto-Oncogene, Non-receptor Tyrosine Kinase (SRC) (AID 2283223). The method, boiled down: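 Cell-free kinase activity assay with fluorescent substrate, product separated by electrophoretic mobility shift, read 1 h after dosing. Duplicate single point at 25 uM, then concentration-response up to 50 uM; loss of signal versus DMSO.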

“And” between values parts separate entries of the source, which are not always exact repeats. Identical values can stand only once. Results filed as inconclusive are left out. The source made the active and inactive calls. The calls were made as follows: active = hit-call score of the fitted dose curve at least 0.9, where 1 is the maximum; inconclusive = response in the unintended direction; inactive = score below 0.9.

human Sirtuin 2 (SIRT2), SIRT2 (gene 22933), sequence (Q8IXJ6 whole entry, looked up): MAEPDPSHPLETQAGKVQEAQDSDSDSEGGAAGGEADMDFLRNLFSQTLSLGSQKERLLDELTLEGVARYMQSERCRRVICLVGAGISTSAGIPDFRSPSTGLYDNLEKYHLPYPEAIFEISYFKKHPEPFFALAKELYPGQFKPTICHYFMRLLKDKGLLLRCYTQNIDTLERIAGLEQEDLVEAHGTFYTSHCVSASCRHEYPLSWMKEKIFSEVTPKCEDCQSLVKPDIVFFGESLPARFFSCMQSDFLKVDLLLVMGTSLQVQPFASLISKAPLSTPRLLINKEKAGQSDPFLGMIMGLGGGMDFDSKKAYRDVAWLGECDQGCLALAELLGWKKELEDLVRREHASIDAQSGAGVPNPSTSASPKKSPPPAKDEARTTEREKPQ
human Vascular Endothelial Growth Factor Receptor 3 (VEGFR3), FLT4 (gene 2324), sequence (P35916 whole entry, looked up): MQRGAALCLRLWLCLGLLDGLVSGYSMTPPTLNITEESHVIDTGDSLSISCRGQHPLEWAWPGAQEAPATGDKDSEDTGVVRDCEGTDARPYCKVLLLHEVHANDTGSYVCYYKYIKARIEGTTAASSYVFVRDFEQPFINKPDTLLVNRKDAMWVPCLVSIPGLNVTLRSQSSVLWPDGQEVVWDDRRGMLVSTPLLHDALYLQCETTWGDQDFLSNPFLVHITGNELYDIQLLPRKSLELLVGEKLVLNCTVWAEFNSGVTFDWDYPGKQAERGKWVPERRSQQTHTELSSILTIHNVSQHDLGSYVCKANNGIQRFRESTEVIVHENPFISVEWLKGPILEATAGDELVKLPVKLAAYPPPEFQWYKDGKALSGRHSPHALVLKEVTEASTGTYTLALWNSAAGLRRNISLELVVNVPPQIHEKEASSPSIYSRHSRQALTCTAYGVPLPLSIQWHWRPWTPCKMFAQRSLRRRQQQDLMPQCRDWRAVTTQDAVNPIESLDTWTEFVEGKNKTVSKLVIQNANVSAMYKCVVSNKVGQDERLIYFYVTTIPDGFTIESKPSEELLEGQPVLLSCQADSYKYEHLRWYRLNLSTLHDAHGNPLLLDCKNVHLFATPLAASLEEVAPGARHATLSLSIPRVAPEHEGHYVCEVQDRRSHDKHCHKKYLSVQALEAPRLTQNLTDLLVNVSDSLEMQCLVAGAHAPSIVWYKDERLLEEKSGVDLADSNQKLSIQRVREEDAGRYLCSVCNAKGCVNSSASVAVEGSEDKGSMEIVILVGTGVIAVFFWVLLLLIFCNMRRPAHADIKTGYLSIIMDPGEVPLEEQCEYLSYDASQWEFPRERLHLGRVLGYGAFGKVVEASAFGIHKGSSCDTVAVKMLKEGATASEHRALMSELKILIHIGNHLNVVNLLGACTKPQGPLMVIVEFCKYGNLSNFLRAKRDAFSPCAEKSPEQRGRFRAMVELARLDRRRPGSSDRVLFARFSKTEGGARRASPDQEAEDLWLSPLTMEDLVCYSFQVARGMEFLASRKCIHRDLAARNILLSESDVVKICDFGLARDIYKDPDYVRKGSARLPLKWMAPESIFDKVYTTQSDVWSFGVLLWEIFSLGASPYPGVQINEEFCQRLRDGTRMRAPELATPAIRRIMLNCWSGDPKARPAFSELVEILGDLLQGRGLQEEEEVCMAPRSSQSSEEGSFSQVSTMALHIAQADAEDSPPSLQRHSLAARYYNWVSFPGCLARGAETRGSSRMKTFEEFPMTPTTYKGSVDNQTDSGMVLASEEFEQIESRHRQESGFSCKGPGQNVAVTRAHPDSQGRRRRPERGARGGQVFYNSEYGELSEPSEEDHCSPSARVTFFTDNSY
human Raf-1 Proto-Oncogene, serine/threonine Kinase (RAF1), RAF1 (gene 5894), sequence (P04049 whole entry, looked up): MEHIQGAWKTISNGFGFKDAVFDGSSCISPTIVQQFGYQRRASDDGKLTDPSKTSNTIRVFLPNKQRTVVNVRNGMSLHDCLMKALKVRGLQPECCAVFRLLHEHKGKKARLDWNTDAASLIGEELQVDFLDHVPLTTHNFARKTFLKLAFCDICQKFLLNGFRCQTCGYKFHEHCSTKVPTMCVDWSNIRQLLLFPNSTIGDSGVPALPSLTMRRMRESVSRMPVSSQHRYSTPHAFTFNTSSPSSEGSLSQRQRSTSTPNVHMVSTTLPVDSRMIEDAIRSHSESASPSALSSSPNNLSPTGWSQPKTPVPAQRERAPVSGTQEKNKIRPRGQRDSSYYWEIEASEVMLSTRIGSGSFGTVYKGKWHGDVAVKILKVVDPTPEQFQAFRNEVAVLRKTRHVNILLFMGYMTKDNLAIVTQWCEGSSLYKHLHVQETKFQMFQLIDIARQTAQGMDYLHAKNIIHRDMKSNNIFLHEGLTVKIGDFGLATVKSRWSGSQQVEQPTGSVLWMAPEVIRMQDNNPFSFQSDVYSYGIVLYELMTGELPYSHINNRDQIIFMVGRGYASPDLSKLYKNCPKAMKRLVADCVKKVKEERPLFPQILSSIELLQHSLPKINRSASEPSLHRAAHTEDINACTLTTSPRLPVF
human Protein Tyrosine Phosphatase Receptor Type M (PTPRM), PTPRM (gene 5797), sequence (P28827 whole entry, looked up): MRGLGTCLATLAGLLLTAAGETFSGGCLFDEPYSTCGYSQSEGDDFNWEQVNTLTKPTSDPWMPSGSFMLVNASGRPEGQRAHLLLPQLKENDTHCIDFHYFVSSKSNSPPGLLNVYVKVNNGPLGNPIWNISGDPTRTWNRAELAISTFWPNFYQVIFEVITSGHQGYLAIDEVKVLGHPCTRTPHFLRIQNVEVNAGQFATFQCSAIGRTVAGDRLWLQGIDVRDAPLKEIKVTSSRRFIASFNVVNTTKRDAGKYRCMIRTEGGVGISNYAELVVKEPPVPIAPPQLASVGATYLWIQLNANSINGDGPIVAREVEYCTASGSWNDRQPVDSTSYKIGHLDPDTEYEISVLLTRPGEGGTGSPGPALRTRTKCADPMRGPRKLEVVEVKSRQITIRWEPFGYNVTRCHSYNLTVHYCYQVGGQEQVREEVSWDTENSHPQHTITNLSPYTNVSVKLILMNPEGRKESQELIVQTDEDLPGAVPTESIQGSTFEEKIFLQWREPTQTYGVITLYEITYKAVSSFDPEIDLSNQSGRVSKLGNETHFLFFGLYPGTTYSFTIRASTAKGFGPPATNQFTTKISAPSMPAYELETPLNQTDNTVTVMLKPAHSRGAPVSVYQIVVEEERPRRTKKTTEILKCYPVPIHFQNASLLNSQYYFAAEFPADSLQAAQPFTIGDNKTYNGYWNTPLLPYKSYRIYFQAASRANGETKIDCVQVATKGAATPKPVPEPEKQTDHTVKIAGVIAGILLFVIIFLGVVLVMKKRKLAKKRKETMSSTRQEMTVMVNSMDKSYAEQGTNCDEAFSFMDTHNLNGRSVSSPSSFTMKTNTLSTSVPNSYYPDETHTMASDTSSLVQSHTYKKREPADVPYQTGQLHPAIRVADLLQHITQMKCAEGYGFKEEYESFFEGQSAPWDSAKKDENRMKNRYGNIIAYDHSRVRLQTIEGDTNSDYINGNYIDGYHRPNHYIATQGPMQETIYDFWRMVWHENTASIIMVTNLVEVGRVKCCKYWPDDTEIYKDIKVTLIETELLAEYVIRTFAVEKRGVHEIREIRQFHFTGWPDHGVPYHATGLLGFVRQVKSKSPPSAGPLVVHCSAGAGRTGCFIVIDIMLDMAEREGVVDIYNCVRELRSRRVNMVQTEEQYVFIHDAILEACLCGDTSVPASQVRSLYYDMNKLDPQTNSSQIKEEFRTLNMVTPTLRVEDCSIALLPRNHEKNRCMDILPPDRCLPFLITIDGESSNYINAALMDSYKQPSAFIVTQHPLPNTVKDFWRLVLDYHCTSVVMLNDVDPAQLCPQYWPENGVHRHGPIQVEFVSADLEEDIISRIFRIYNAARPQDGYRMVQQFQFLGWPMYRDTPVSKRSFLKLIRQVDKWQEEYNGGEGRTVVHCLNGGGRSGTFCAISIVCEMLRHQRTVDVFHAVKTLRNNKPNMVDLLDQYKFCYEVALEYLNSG
human Tyrosine Protein Kinase Receptor Tie-2 (Tie2), TEK (gene 7010), sequence (Q02763 whole entry, looked up): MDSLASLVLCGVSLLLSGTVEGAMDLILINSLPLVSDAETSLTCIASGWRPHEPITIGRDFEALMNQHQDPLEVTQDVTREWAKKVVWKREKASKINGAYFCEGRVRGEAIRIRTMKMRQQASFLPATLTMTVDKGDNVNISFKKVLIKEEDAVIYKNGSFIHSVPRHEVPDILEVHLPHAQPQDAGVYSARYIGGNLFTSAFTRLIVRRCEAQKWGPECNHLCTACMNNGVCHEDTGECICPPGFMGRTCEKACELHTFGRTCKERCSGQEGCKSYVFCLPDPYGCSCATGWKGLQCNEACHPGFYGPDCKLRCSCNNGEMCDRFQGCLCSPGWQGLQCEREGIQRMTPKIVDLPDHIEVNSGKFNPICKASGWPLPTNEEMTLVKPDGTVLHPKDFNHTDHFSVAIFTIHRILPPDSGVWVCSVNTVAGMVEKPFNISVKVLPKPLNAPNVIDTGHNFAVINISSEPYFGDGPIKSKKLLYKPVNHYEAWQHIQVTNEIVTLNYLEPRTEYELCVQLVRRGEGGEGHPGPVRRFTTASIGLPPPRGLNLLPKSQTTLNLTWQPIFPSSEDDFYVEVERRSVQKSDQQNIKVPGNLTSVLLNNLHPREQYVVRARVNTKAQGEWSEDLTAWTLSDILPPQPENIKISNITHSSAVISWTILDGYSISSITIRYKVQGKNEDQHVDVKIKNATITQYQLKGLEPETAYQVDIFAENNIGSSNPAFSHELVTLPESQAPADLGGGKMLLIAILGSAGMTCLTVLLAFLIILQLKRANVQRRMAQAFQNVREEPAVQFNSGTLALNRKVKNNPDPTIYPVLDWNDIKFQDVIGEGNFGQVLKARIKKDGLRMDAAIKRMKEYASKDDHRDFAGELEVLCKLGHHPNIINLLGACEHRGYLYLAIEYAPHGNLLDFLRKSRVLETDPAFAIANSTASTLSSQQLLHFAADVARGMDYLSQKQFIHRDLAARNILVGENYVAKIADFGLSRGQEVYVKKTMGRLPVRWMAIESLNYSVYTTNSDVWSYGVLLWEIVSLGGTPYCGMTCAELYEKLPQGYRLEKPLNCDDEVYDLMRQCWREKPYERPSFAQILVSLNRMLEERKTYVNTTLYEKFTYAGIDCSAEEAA

Regarding `CC(C)(C)C(O)C(Oc1ccc(Cl)cc1)n1cncn1` (stereo not given), the compound was classed as inactive in assay [1], in assay [2], in assay [3], in [4] and in assay [5].

What is called AC50 is the midpoint of the concentration-response curve, whichever way the signal moves. Consider `N#Cc1c(Cl)c(Cl)c(Cl)c(C#N)c1Cl`, for which the compound was classed as inactive in assay [6], in [7] and in assay [5]. In [4], the AC50 was 38.7 µM (active).

Regarding `CCC(C)(C)C(=O)OC1=C(c2ccc(Cl)cc2Cl)C(=O)OC12CCCCC2`, the result in assay [6] was inactive. In addition, the results for the AC50 in assay [8] and in [9] were 18.9 µM (active) and 25 µM (active), respectively.

Regarding `O=C(O)C(F)(F)C(F)(F)C(F)(F)C(F)(F)C(F)(F)C(F)(F)C(F)(F)F`, the compound was classed as inactive in assay [10] and in [6]. Further, the AC50 in [3] is 13.7 µM (active).

Consider `Cc1cc(C)nc(NC(=O)NS(=O)(=O)c2ccccc2C(=O)OC2COC2)n1`, for which the AC50 is 4.96 µM (active) in [11] and 36.7 µM (active) in [1]. The compound was called inactive in assay [6] and in assay [3].

Take `CCS(=O)(=O)c1cccnc1S(=O)(=O)NC(=O)Nc1nc(OC)cc(OC)n1`: the compound was called inactive in assay [12], in assay [6] and in [13].

`CCCN(CCC)c1c([N+](=O)[O-])cc(C(F)(F)F)cc1[N+](=O)[O-]`: the compound was called inactive in [14].

On to `CNC(=O)CSP(=S)(OC)OC`, for which the result in [2], in assay [10], in [12] and in assay [3] was inactive.

Consider `O=C(Nc1ccccc1)Nc1cnns1`, for which the call in assay [15] was inactive.

In the case of `CC(C)(C)C(O)/C(=C\c1ccc(Cl)cc1Cl)n1cncn1` (stereo not given), the outcome in [16] was inactive.

`Oc1ccc(Cl)cc1Cc1ccccc1`: the compound was called inactive in [13] and in assay [17]. Further, the AC50 in [8] is 3.4 µM (active) and 9.3 µM (active); in [16], 9.39 µM (active).

As to `CNC(=O)/C=C(\C)OP(=O)(OC)OC`, the compound was classed as inactive in assay [13].

Consider `CCC(C)Nc1c([N+](=O)[O-])cc(C(C)(C)C)cc1[N+](=O)[O-]` (stereo not given), for which the compound was classed as inactive in [13] and in [7].

As to `COP(=S)(OC)Oc1ccc(SC)c(C)c1`, the compound was classed as inactive in assay [4].

`C#CCN1C(=O)COc2cc(F)c(N3C(=O)C4=C(CCCC4)C3=O)cc21`: the compound was called inactive in [14].

As for `O=C(NC(=O)c1c(F)cccc1F)Nc1ccc(OC(F)(F)C(F)OC(F)(F)F)c(Cl)c1` (stereo not given), the result in [3] was inactive.

As for `CNC(=O)Oc1cccc(N=CN(C)C)c1`, in assay [15], the AC50 was 0.67 µM (active).

(Values after PubChem BioAssay (EPA / NIEHS).)
